Results on 40 compounds are retold here after PubChem BioAssay (Tox21).

Structures are written as SMILES. Records with an inconclusive call do not appear. Where a call stands in place of a potency, no number is given. The source made the active and inactive calls. Calls follow the shape of the full dose curve.
Potency is read from the fitted curve at half-maximal effect.

Chain of Thyrotropin receptor (Homo sapiens) (P16473 whole entry, looked up): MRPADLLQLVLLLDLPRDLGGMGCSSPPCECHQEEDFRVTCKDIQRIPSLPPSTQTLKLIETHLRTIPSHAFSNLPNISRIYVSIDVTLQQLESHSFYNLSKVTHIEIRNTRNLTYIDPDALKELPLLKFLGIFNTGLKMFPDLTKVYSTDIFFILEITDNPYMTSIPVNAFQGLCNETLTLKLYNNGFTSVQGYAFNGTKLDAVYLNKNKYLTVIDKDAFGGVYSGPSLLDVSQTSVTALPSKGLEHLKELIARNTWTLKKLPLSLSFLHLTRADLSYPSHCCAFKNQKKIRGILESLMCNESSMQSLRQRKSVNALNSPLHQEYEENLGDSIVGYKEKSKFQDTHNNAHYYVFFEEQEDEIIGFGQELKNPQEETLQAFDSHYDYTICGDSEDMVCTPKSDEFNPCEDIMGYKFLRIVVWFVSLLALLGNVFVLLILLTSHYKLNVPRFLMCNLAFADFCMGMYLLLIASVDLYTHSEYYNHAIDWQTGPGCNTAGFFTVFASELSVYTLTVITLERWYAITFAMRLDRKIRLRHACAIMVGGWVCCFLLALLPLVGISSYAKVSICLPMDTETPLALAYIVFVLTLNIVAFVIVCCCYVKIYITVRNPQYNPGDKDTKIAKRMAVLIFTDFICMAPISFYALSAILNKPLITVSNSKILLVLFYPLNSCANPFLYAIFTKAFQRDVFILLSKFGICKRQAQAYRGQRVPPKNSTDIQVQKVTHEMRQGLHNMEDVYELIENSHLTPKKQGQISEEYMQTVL

This test concerns the target Thyrotropin receptor (Homo sapiens) (UniProt P16473). Description: qHTS assay to identify small molecule antagonists of the thyroid stimulating hormone receptor (TSHR) signaling pathway (AID 1259385). Also: nearly all actives have a fitted effect of over 20% in size. Conditions: TSHR-HEK293 cAMP HTRF, TSH-stimulated antagonist mode; series mostly up to 92.4 µM. From the text: U.S. Tox21 Program National Center for Advancing Translational Sciences [NCATS] NIH Chemical Genomics Center [NCGC] U.S. Environmental Protection Agency [EPA] National Institutes of Environmental Health Sciences [NIEHS] National Toxicology Program [NTP] U.S. Food and Drug Administration [FDA] Tox21 Assay Overview: TSHR is the receptor for thyrotropin (thyroid stimulating hormone or TSH), a member of the glycoprotein hormone family. TSH is released by the anterior pituitary gland and is the main regulator of thyroid gland growth and development. Upon binding circulating thyrotropin, a G-protein signal cascade activates adenylyl cyclase and […] cAMP concentration is increased. cAMP is a key second messenger involved extensively in cellular signal transduction pathways associated with the majority of G-protein coupled receptors (GPCRs). The activation of these GPCRs by neurotransmitters, lipids, nucleotides, peptides and hormones results in the activation or the inhibition of plasma membrane-bound adenylate cyclase through heterotrimeric G-proteins. A cell-based TSHR assay can be used to screen chemical compounds that modulate TSHR either in agonist or antagonist mode.
Tox21 Assay Protocol Summary: TSHR-Hek293 cells were dispensed at 800 cells/4uL/well in 1536-well white plates using a Multidrop dispenser. After the assay plates were incubated at a 37C/5% CO2 incubator for 18 hrs, 23 nL of compounds dissolved in DMSO, positive controls or DMSO only was transferred to the assay plate by a pin tool, followed by 1 ul medium containing Ro20-1724. For the antagonist mode screening, 1 uL of TSH was added on the top of the cell/compound mixtures to achieve a final agonist concentration of 1.5 ng/mL. After 30 min of incubation at room temperature, 2.5 ul/well of cAMP-d2 and 2.5 ul/well of anti-cAMP-cryptate were added respectively into the assay plates using a Flying Reagent Dispenser. The plates were incubated at room temperature for 1 hr. The fluorescence intensity in the plates was measured using an Envision plate reader. Each test compound was measured at 15 concentrations and in triplicates.
(Quantitative high-throughput screening tests each substance at several concentrations.)
For the compound `C[N+]1(CC2COC(c3ccccc3)(C3CCCCC3)O2)CCCCC1` (stereo not given), the Potency entry is “inactive”.
Same read-out and setting: the value for `N=c1ccn2c(n1)O[C@H]1[C@H](O)[C@@H](CO)O[C@H]12` was “inactive”; that for `C=C1C(=C/C=C2\CCC[C@]3(C)[C@@H]([C@H](C)/C=C/[C@@H](O)C4CC4)CC[C@@H]23)C[C@@H](O)C[C@@H]1O` was “inactive”; that for `CCCCOC(=O)CCCCCCCC(=O)OCCCC` was “inactive”.
The same measure, in the same setting: with `O=C1c2ccccc2S(=O)(=O)N1CCCCN1CCN(c2ncccn2)CC1` the entry was “inactive”; with `CCCCc1nc2cccnc2n1Cc1ccc(-c2ccccc2-c2nnn[nH]2)cc1`, “inactive”.
With `OCCN1CCN(CCCN2c3ccccc3C=Cc3ccccc32)CC1`, the Potency result is “inactive”.
As for `CCCOC(C(=O)OC1CCN(C)CC1)(c1ccccc1)c1ccccc1`, the Potency entry was “inactive”.
On the same count and under the same terms, the value for `CC(=O)OC[C@H]1O[C@@H](n2ncc(=O)[nH]c2=O)[C@H](OC(C)=O)[C@@H]1OC(C)=O` was “inactive”; that for `CC(C)(COC(=O)c1ccccc1)COC(=O)c1ccccc1` was “inactive”.
As for `CN(C)CCN(Cc1ccc(Cl)cc1)c1ccccn1`, the Potency entry is “inactive”.
On the same count and under the same terms, the value for `O=C(Nc1ccc(S(=O)(=O)N2CCOCC2)cc1)c1cc(Cl)ccc1NS(=O)(=O)c1ccc(Cl)s1` was “inactive”.
Take `NCC(=O)O`: the activity change, negative = inhibition was 2.94% [at 19 µM] (inactive).
In the case of `COC(C)OC`, the Potency entry was “inactive”.
With `O=C1OC(=O)C2C3C=CC(C3)C12` (stereo not given), the Potency result is “inactive”.
Still for that read-out and setting: the value for `CCOC(=O)NCCOc1ccc(Oc2ccccc2)cc1` was “inactive”.
With `NCc1ccccc1Sc1ccccc1CO`, the Potency entry is “inactive”.
Regarding `CCCCCCCC/C=C\CCCCCCCC(=O)OCC`, the Potency result is “inactive”.
For `CCCCNc1ccc(C(=O)OCCOCCOCCOCCOCCOCCOCCOCCOCCOC)cc1`, the Potency entry was “inactive”.
With `CCCCCCCCCCO[C@@H]1O[C@H](CO)[C@@H](O)[C@H](O)[C@H]1O`, the Potency result was “inactive”.
Same read-out and setting: the value for `CN(C)c1ccc(CCO)cc1` was “inactive”.
`C/C(=C(\CCOP(=O)(O)O)SC(=O)c1ccccc1)N(C=O)Cc1cnc(C)nc1N`: the activity change, negative = inhibition was -1.28% [at 8.39 µM] (inactive).
On to `CCOC(=O)C1=C[C@]2(CC)CCCN3CCc4c(n1c1ccccc41)[C@@H]32`, for which the Potency result is “inactive”.
Still for that read-out and setting: the value for `O=C(NCCO[N+](=O)[O-])c1cccnc1` was “inactive”; that for `COC(=O)C1=C(C)NC(COC(N)=O)=C(C(=O)OC(C)C)C1c1cccc(Cl)c1Cl` (stereo not given) was “inactive”; that for `NCCCN1CCOCC1` was “inactive”.
As for `CCCCCCOC(=O)NC(=N)c1ccc(NCc2nc3cc(C(=O)N(CCC(=O)OCC)c4ccccn4)ccc3n2C)cc1`, the Potency was 29.8 µM (active).
On the same count and under the same terms, the value for `CCOCC(O)COc1ccc(NC(=O)CC[S+](C)C)cc1` (stereo not given) was “inactive”.
As for `NCC(=O)CCC(=O)O`, the Potency result is “inactive”.
Same read-out and setting: with `O=S(=O)(Oc1ccc(Cl)cc1)c1ccccc1` the entry was “inactive”.
For the compound `O=[N+]([O-])c1ccc2[nH]ncc2c1`, the Potency result was “inactive”.
Regarding `C/C=C/C(=O)CC`, the activity change, negative = inhibition is 0.568% [at 19 µM] (inactive).
In the case of `Cc1oc(-c2ccccc2)nc1CCOc1cccc2c1ccn2CCC(=O)O`, the Potency result was “inactive”.
Same read-out and setting: the value for `c1ccc(CNCCNCc2ccccc2)cc1` was “inactive”; that for `O=[N+]([O-])c1ccc(NCCO)c(OCCO)c1` was “inactive”.
Turning to `C=CC(=O)OCCOCCOCCOCCOC(=O)C=C`, the Potency entry was “inactive”.
Same read-out and setting: with `O=C(O)c1nc(Cl)c(Cl)c(Cl)c1Cl` the entry was “inactive”; with `O=C(CS)Nc1ccccc1`, “inactive”.
On to `Cc1ccc(C(=O)Oc2ccc(C(O)CNC(C)(C)C)cc2OC(=O)c2ccc(C)cc2)cc1` (stereo not given), for which the Potency entry was “inactive”.
The same measure, in the same setting: with `CCCCC(CC)COC(=O)CCCCCCCCC(=O)OCC(CC)CCCC` (stereo not given) the entry was “inactive”.
